Experimental data from PubChem BioAssay (Tox21).
Inconclusive results are not listed. Where a call stands in place of a potency, no number is given. The source made the active and inactive calls. Calls follow the shape of the full dose curve.

Experiment: p53 small molecule agonists, cell-based qHTS assay with human liver microsomes: qHTS cell viability counter screen (AID 1963579); also: nearly all actives have a fitted effect of over 45% in size
Conditions: p53RE-bla HCT-116 viability, ATP luminescence, 16 h, HLM; series mostly up to 66 µM
From the text: National Center for Advancing Translational Sciences [NCATS]
Division of Preclinical Innovation [DPI]
U.S. Environmental Protection Agency [EPA]
National Institutes of Environmental Health Sciences [NIEHS]
National Toxicology Program [NTP]
U.S. Food and Drug Administration [FDA]
p53, a tumor suppressor protein, is activated following cellular insult, including DNA damage and other cellular stresses. The activation of p53 regulates cell fate by inducing DNA repair, cell cycle arrest, apoptosis, or cellular senescence. The activation of p53, therefore, is a good indicator of DNA damage and other cellular stresses. […] The activation of the reporter gene under culture conditions can be detected by fluorescence intensity. This cell line was used to screen the Tox21 10K compound library in the condition of presence of human liver microsomes and to identify agonists that activate the p53 signaling pathway after in vitro metabolic activation (Ooka et al., Archive of Toxicology 96:1975-1987, 2022).
Tox21 Assay Protocol Summary:
The p53RE-bla cells were dispensed at 4,000cells/3ul/well in 1536-well black-clear bottom plates. After the assay plates were incubated at 37 C, 5% CO2 incubator for 5 hours, 23 nL of compounds dissolved in DMSO, positive controls or DMSO only was transferred to the assay plate. Following compound addition, 3 uL of human liver microsomes (XenoTech, Kansas City, KS) at final concentration of 0.5 mg/mL and 1uL of B-Nicotinamide adenine dinucleotide 2'-phosphate (NADPH) at final concentration of 0.5 mg/mL were transferred to the assay plate. The plates were incubated at 37 C for 16 hours. 1 uL of LiveBLAzer detection mixture was added to each well and the plates were incubated at room temperature in the dark for 2 h. Fluorescence intensity at 460 and 530 nm emission and 405 nm excitation were measured by an Envision plate reader. For cell viability readout that measures cytotoxicity, 4 ul/well of CellTiter-Glo reagent was added into the assay plates using a Flying Reagent Dispenser. After 30 min incubation at room temperature, the luminescence intensity in the plates was measured using a ViewLux plate reader.

Row | SMILES | Potency
1 | C=CCc1ccc(OC)cc1 | inactive
2 | O=C(Cl)c1ccccc1 | inactive
3 | O=c1oc2ccccc2c(O)c1C(CC(O)c1ccc(-c2ccc(Br)cc2)cc1)c1ccccc1 (stereo not given) | inactive
4 | O=S1OCC2C(CO1)C1(Cl)C(Cl)=C(Cl)C2(Cl)C1(Cl)Cl (stereo not given) | inactive
5 | CN1C(=O)NC(=O)C(C)(C2=CCCCC2)C1=O (stereo not given) | inactive
6 | COP(=O)(OC)OC=C(Cl)Cl | inactive
7 | CCC(C)(CC)c1cc(NC(=O)c2c(OC)cccc2OC)on1 | inactive
8 | COP(=O)(OC)OC | inactive
9 | CCN(CC)N=O | inactive
10 | CC(C)c1ccc(CO)cc1 | inactive
11 | c1cc2c(c(N3CCNCC3)c1)OCCO2 | inactive
12 | C=C(Cl)CCl | inactive
13 | CCNc1nc(NC(C)C)nc(SC)n1 | inactive
14 | CC(C)N(C(=O)SCC(Cl)=C(Cl)Cl)C(C)C | inactive
15 | O=P1(NCCCl)OCCCN1CCCl (stereo not given) | inactive
16 | Cc1cccc(N=Nc2ccc(N(C)C)cc2)c1 | inactive
17 | O=[N+]([O-])c1ccc(Cl)c(Cl)c1 | inactive
18 | c1ccc(CN2CCNCC2)cc1 | inactive
19 | C=CCN=C=S | inactive
20 | OCCSCSCCO | inactive

Row | SMILES | Potency
21 | CN1CSC(=S)N(C)C1 | inactive
22 | Cc1cccc(C#N)c1 | inactive
23 | O=C1c2ccccc2C(=O)N1SC(Cl)(Cl)Cl | inactive
24 | NNc1ccccc1 | inactive
25 | OC(c1ccc(Cl)cc1)(c1cncnc1)c1ccccc1Cl (stereo not given) | inactive
26 | Cc1cc(Cl)ccc1N | inactive
27 | CCCCCCOC(=O)c1ccccc1C(=O)OCCCCCC | inactive
28 | CC1(C)C(C=C(Cl)Cl)C1C(=O)OC(C#N)c1cccc(Oc2ccccc2)c1 (stereo not given) | inactive
29 | O=S(=O)(O)O | inactive
30 | Cc1coc2c1CCC(C)C2 (stereo not given) | inactive
31 | c1ccc(N=Nc2ccccc2)cc1 | inactive
32 | Nc1ccccc1 | inactive
33 | O=NN1CCCCC1 | inactive
34 | C[C@]12CC[C@H]3[C@@H](CC[C@@]45O[C@@H]4C(O)=C(C#N)C[C@]35C)[C@@H]1CC[C@@H]2O | inactive
35 | CCNc1nc(Cl)nc(NC(C)C)n1 | inactive
36 | Cc1cc(Cl)ccc1OCC(=O)O | inactive
37 | CNC(=O)CSP(=S)(OC)OC | inactive
38 | CCOP(=O)(OCC)Oc1ccc([N+](=O)[O-])cc1 | inactive
39 | N#Cc1cccnc1 | inactive
40 | Clc1ccc(C(c2ccc(Cl)cc2)C(Cl)Cl)cc1 | inactive
